The text below walks through data of PubChem BioAssay.

Experiment [1] concerns the target Albumin (Bos taurus) (UniProt P02769). Put plainly: bovine serum albumin binders on microarray, profiling panel, artefact control for SMM control protein annotation, biochemical, small-molecule microarray, Alexa647 label, 635/667 nm fluorescence (AID 1118).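 Further: score merges 667 nm emission intensity and signal-to-noise per printed compound spot.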 Conditions: BSA-A647 binding, fluorescence 635 nm, higher = more signal.
Experiment [2] can be described thus: small-molecule microarray binders of probe aXIP, primary screen, biochemical, NeuroSMM set, 635/667 nm fluorescence (AID 1119).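 Further: probe is the protein aXip251-270 applied at 1 µg/mL to compound-printed slides; binding of probe to printed compounds measured as 667 nm fluorescence plus signal to noise.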 Conditions: higher = more signal, called active from +8 up or from −8 down.
The nature of experiment [3]: small-molecule binders of probe aNOTCH3, primary screen, biochemical, small-molecule microarray, 635/667 nm fluorescence (AID 1120).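 Further: probe is a biotin-tagged antibody raised against NOTCH3 rather than NOTCH3 protein; score merges spot fluorescence near 667 nm with spot signal to noise.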 The following applies: higher = more signal.
A short description of experiment [4]: small-molecule binders of probe aNOTCH2, primary screen, biochemical, small-molecule microarray, 635/667 nm fluorescence (AID 1121).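 Further: score merges feature fluorescence read at 667 nm with its signal to noise.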 Conditions: higher = more signal.
For experiment [5], the target named is Carbonic anhydrase 2 (Homo sapiens) (UniProt P00918). Put plainly: CAII small-molecule binders, profiling panel, biochemical, small-molecule microarray, Alexa647-labelled CAII (AID 1122). Conditions: CAII-A647 binding fluorescence, higher = more signal.
Experiment [6] is described as follows: COS7 lysate on small-molecule microarray, probe aHis, 635 nm (AID 1123).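 Further: z-score combines 667nm fluorescence intensity with signal-to-noise per printed compound spot.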 The following applies: COS7 cell lysate, fluorescence, higher = more signal.
Experiment [7] is described as follows: compound binding in COS7 lysate, probe aLAP1, primary screen, cell lysate, small-molecule microarray (AID 1124).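 Further: lysate comes from COS7 cells expressing LAP1 and is applied at 0.3 µg/mL; score merges spot fluorescence near 667 nm with signal-to-noise over triplicate slides.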 The following applies: probe aLAP1, fluorescence, higher = more signal.
The test system of experiment [8] is Sam68 (KHDRBS1). Put plainly: Sam68 small-molecule binders, primary screen, biochemical, small-molecule microarray, 635 nm fluorescence (AID 1125).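 Further: score merges 667 nm channel intensity with signal to noise over triplicate slides.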 The following applies: small-molecule microarray binding, higher = more signal.
Experiment [9] deals with Chordin-like protein 2 (CHRDL2). Put plainly: CHRDL2 small-molecule binders, primary screen, biochemical, small-molecule microarray, 635 nm fluorescence (AID 1126).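 Further: printed compound slides probed with Chrdl2 protein at 4 µg/mL for 1 h at 4 C; score merges 667 nm emission intensity with signal to noise over three replicate slides.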 Conditions: small-molecule microarray binding, fluorescence 635 nm; higher = more signal.
In experiment [10] the target is Concanavalin-A (Canavalia ensiformis) (UniProt P02866). Briefly: ConA small-molecule binders, primary screen, artefact control for SMM control protein annotation, biochemical, small-molecule microarray, Alexa647 label, 635 nm (AID 1127).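 Further: z combines 667 nm emission intensity with signal-to-noise across three replicate slides.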 The following applies: ConA-A647 binding fluorescence, higher = more signal.
Concanavalin-A (Canavalia ensiformis), sequence (P02866 whole entry, looked up): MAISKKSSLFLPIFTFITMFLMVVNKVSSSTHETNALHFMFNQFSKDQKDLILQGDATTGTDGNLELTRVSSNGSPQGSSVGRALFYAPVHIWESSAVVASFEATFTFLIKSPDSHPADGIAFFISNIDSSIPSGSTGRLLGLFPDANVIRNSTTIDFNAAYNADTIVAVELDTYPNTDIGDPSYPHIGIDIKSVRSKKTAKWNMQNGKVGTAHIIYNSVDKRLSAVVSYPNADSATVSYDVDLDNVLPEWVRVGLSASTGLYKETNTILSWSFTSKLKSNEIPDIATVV

SMILES strings stand for the structures. Active and inactive are the calls of the source.

Albumin (Bos taurus), sequence (P02769 whole entry, looked up): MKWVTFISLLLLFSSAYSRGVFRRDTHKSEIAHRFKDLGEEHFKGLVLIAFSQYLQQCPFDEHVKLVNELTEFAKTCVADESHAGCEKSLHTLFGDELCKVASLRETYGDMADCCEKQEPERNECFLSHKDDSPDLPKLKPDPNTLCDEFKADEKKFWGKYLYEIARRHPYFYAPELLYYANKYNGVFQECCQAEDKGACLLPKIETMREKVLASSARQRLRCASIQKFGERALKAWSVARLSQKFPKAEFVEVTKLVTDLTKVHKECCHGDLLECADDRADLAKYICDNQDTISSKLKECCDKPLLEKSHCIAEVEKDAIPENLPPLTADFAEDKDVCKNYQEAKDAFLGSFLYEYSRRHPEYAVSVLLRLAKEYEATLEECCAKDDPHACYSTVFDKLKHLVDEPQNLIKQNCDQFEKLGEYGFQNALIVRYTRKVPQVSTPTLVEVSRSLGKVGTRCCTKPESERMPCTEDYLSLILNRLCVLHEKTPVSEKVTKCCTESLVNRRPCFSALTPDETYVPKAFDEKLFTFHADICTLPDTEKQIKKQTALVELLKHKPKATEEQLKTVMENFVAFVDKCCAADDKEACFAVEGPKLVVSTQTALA

As for `COc1cc(CO)cc(I)c1O[C@H]1C=C(C(=O)NCCO)C[C@@H](N(CCN2CCOCC2)C(=O)C2CCCO2)[C@@H]1O` (stereo not given in full), the composite z-score is -0.184 in experiment [1]; 0.0261 in [3]; -0.0684 in experiment [4]; -0.107 in experiment [5]; -0.61 in experiment [6]; -0.0581 in experiment [7]. Further, the composite z-score in experiment [8] was -0.0878; in experiment [9], 0.365; in experiment [10] it was -0.0855. Also, in [2], the composite Z-score is 0.204 (inactive).

Consider `C=CCNC(=O)[C@H]1[C@@H]2C(=O)O[C@@H](c3ccccc3)[C@@H](c3ccccc3)N2[C@@H](c2ccc(OCCO)cc2)[C@]12C(=O)N(C(=O)OCCOC)c1ccc(C#CCC(C(=O)OC)C(=O)OC)cc12`, for which the composite z-score stood at 0.738 in [1]; 0.327 in [3]; 0.0654 in experiment [4]; 0.702 in [5]; 2.67 in experiment [6]; 1.44 in [7]. The composite z-score in experiment [8] worked out at 1.16; in experiment [9], 0.6; in experiment [10] it was 1.12. Further, in experiment [2], the composite Z-score is 0.245 (inactive).

With `COC(=O)[C@@]1(Cc2ccc(F)cc2)[C@H]2c3cc(C(=O)N(C)C)n(CCF)c3C[C@H]2CN1C(=O)c1ccccc1`, the composite z-score in experiment [1] was 0.914; in [3], -0.0044; in [4] it was 0.057; in [5] it was 0.733; in experiment [6], 2.6; in experiment [7], 0.89. The composite z-score in experiment [8] was 0.706; in experiment [9], -0.411; in experiment [10], 0.476. In [2], the composite Z-score is 0.312 (inactive).

On to `COc1cc(Cc2cc3c(c(CCc4ccccc4)n2)[Si](C(C)C)(C(C)C)O[C@H]3c2ccccc2)cc(OC)c1OC`, for which the composite z-score is -0.405 in experiment [1]; -0.15 in experiment [3]; -0.181 in experiment [4]; -0.128 in experiment [5]; -0.178 in [6]; -0.177 in experiment [7]. The composite z-score in [8] is -0.361; in experiment [9], 0.06; in experiment [10] it was 0.562. For the same molecule, the composite Z-score in experiment [2] was -0.0849 (inactive).

Regarding `CCOC(=O)C[C@H]1[C@H](OC(=O)c2ccc(-c3ccccc3)cc2)[C@@H](NC(=O)C2CCCCC2)c2cc(OCCCO)ccc2N1C(=O)Cc1ccc(OC)cc1`, the composite z-score in experiment [1] is 0.561; in experiment [3], -0.0362; in experiment [4], -0.182; in experiment [5], -0.0434; in [6], 0.405; in [7], 0.652. Moreover, the composite z-score in experiment [8] was 0.496; in [9], 0.0463; in [10], -0.361. For the same molecule, the composite Z-score in experiment [2] was 0.204 (inactive).

Consider `COC(=O)[C@@]1(Cc2ccc(F)cc2)[C@H]2c3cc(C(=O)N(C)C)n(Cc4cccc5ccccc45)c3C[C@H]2CN1C(=O)c1ccccc1`, for which the composite z-score came to 0.617 in [1]; 0.223 in [3]; 0.168 in [4]; 0.86 in experiment [5]; 4.13 in [6]; 0.881 in experiment [7]. Also, the composite z-score in experiment [8] was 0.343; in experiment [9], -0.967; in [10], 0.162. In addition, the composite Z-score in experiment [2] is 0.0828 (inactive).

Turning to `COCCCNC(=O)[C@@]1(Cc2ccccc2I)c2ccccc2C(=O)N(Cc2ccccc2C(F)(F)F)[C@H]1c1ccc(CO)cc1`, the composite z-score was 0.251 in experiment [1]; -0.136 in experiment [3]; -0.148 in experiment [4]; 0.487 in experiment [5]; 1.85 in experiment [6]; -0.462 in experiment [7]. The composite z-score is 0.302 in experiment [8], -1.44 in [9] and -0.375 in experiment [10]. The composite Z-score in experiment [2] is 0.29 (inactive).

Take `COCCCNC(=O)[C@]1(Cc2ccccc2N=[N+]=[N-])N=C(c2ccc(OCCCO)cc2)O[C@@H]1c1ccccc1`: the composite z-score in experiment [1] stood at 0.894; in experiment [3], 0.619; in experiment [4], 0.308; in [5] it was 0.304; in experiment [6] it was 2.85; in experiment [7], 0.536. Besides, the figures for the composite z-score in experiment [8], in [9] and in experiment [10] were 1.3, -0.586 and 1.11, respectively. Moreover, the composite Z-score in [2] was 0.522 (inactive).

`COCCOC(=O)N1C(=O)[C@@]2(c3cc(C#CCNC(N)=O)ccc31)[C@H](c1ccc(O)cc1)N1[C@H](c3ccccc3)[C@H](c3ccccc3)OC(=O)[C@H]1[C@@H]2C(=O)N1CCc2cc(OC)c(OC)cc2C1`: the composite z-score was 0.397 in [1]; 0.0962 in experiment [3]; -0.0928 in [4]; 0.414 in [5]; 0.781 in experiment [6]; -0.0347 in experiment [7]. Besides, the composite z-score in experiment [8] worked out at 1.21; in experiment [9], 0.431; in [10] it was 0.764. In experiment [2], the composite Z-score is 0.443 (inactive).

With `C=CCNC(=O)[C@H]1[C@@H]2C(=O)O[C@@H](c3ccccc3)[C@@H](c3ccccc3)N2[C@@H](c2ccc(O)cc2)[C@]12C(=O)Nc1ccc(C#CCC(C(=O)OC)C(=O)OC)cc12`, the composite z-score in [1] is 0.0574; in experiment [3] it was -0.217; in experiment [4], 0.0098; in [5] it was 0.649; in experiment [6], 1.23; in [7], 0.877. The composite z-score in [8] is 0.421; in experiment [9] it was 0.952; in experiment [10] it was -0.273. Besides, the composite Z-score in experiment [2] is -0.209 (inactive).

`COCCOC(=O)N1C(=O)[C@@]2(c3cc(C#CC4(O)CCCCCC4)ccc31)[C@H](C(N)=O)[C@H]1C(=O)O[C@H](c3ccccc3)[C@H](c3ccccc3)N1[C@@H]2c1ccc(OCCO)cc1`: the composite z-score is 0.736 in experiment [1]; 0.086 in [3]; -0.118 in [4]; 0.566 in [5]; 2.58 in experiment [6]; 0.412 in experiment [7]. Moreover, the composite z-score in [8] is 1.3; in experiment [9] it was -0.0029; in experiment [10] it was 1.17. Further, the composite Z-score in experiment [2] is 0.133 (inactive).

Turning to `C[C@]1(C(=O)NCC(F)(F)F)c2ccccc2C(=O)N(Cc2cc(C(F)(F)F)cc(C(F)(F)F)c2)[C@H]1c1ccc(CO)cc1`, the composite z-score is 0.154 in experiment [1]; -0.154 in experiment [3]; -0.0226 in experiment [4]; 0.306 in experiment [5]; 1.11 in experiment [6]; 0.108 in experiment [7]. The composite z-score in [8] was 0.1; in experiment [9], -0.404; in experiment [10], -0.522. For the same molecule, the composite Z-score in [2] is 0.196 (inactive).

For the molecule `COCCCNC(=O)[C@@]1(CCC(=O)OC(C)(C)C)N=C(c2ccc(OCCCO)cc2)O[C@H]1c1ccccc1`, the composite z-score in experiment [1] is 0.838; in experiment [3] it was 0.141; in experiment [4] it was -0.0237; in experiment [5] it was 0.696; in experiment [6] it was 2.94; in experiment [7], 0.584. The composite z-score in experiment [8] is 0.748; in [9], -0.864; in [10] it was 0.525. In addition, the composite Z-score in [2] was 0.0999 (inactive).

On to `O=C1O[C@H](c2ccccc2)[C@H](c2ccccc2)N2[C@H]1[C@@H](C(=O)Nc1nc3ccccc3s1)[C@]1(C(=O)Nc3ccccc31)[C@H]2c1ccccc1OCCO`, for which the composite z-score in experiment [1] is 0.939; in [3], 0.0242; in experiment [4] it was -0.014; in experiment [5], 0.393; in experiment [6] it was 2.24; in experiment [7], 0.921. The figures for the composite z-score in experiment [8], in experiment [9] and in experiment [10] were 1.29, -0.131 and 0.668, respectively. The composite Z-score in [2] is 0.417 (inactive).
